# WRN inhibitor – qHTS for Inhibitors of WRN Helicase | WRN helicase unwinding, fluorescent forked duplex, kinetic | Potency, µM (series often up to 114 µM), without a hit: at the highest dose activity change, negative = inhibition, hits mostly inhibitors | 360,000 tested, 0.46% active | AID 651768, 2012; also: potency is read from the fitted curve at half-maximal effect; % is scaled to controls: 0 for no effect and ±100 for the full control effect; nearly all actives have a fitted effect of over 55% in size
#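 Kinetic red-fluorescence monitoring (525/598 nm) tracks WRN helicase activity after 100 nM fluorophore-quencher forked duplex and 2 mM ATP are added to 20 nM enzyme pretreated 15 min at room temperature with compound.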
# PI5P4Ka inh – qHTS for Inhibitors of phosphatidylinositol 5-phosphate 4-kinase (PI5P4K). PI5P4Kalpha enzyme, ADP-Glo luminescence, 60 min; active compounds read low. max response, %. 330,000 tested, 1.2% active. AID 652105, 2013; active = max response of -50% or lower; inconclusive = between -30% and -50%; inactive = -30% or higher; also: value at the top dose of about 77 µM; % is scaled to controls: 0 for no effect and ±100 for the full control effect
# Target sequence (P48426 whole entry, looked up): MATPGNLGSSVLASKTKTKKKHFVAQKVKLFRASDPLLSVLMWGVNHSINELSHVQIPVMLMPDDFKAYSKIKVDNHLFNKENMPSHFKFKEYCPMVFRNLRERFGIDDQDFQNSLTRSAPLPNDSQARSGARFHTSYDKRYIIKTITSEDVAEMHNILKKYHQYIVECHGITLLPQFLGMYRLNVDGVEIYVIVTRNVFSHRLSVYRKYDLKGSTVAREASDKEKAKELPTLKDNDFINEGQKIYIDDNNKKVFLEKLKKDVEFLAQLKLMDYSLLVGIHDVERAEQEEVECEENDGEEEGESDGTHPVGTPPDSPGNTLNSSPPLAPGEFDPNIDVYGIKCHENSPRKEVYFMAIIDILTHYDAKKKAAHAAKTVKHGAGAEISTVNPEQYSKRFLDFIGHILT
#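 Compounds were pin-transferred onto PI5P4Kalpha and substrate in HEPES pH 7.4 buffer with EGTA, CHAPS and 5% DMSO. ATP (5 microM final) started the reaction, which ran 60 minutes at room temperature before ADP-Glo detection.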
# POLH inh – qHTS for Inhibitors of Polymerase Eta | DNA polymerase eta (Homo sapiens), Q9Y253 | recombinant Pol eta, fluorescent DNA replication assay | Potency, µM (titrated, usually from 114 µM), without a hit: top-dose activity change, negative = inhibition, hits mostly inhibitors | 390,000 tested, 1.2% active; also: potency is read from the fitted curve at half-maximal effect; % is scaled to controls: 0 for no effect and ±100 for the full control effect
#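 Fluorescent replication assay: 50 nM final substrate added after a 15 min room-temperature compound preincubation with 10 nM enzyme. Signal taken at 0 min and again at 10 min.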
# POLB inh – qHTS Assay for Inhibitors of DNA Polymerase Beta | Pol beta primer extension/strand displacement, fluorescence kinetic | AID 485314, 2010 | P06746 | Potency, µM (titrated, usually from 114 µM), for inactives: at the highest dose activity change, negative = inhibition, hits mostly inhibitors | 340,000 tested, 1.3% active; also: potency is read from the fitted curve at half-maximal effect; % is scaled to controls: 0 for no effect and ±100 for the full control effect
#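 10 nM enzyme + cpd, 15 min RT; start with substrate 50 nM final; read 0 min and after 10 min RT. Corrected, normalized data; 4-parameter Hill curve fit.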
# POLK inh – qHTS for Inhibitors of Polymerase Kappa. AID 588579, 2011. Potency, µM (top dose mostly 107 µM), inactives show at the highest dose activity, negative = inhibition, actives largely listed as inhibitors. purified Pol kappa, fluorescent DNA synthesis assay, 10 min. 400,000 tested, 0.53% active; also: potency is read from the fitted curve at half-maximal effect; % is scaled to controls: 0 for no effect and ±100 for the full control effect
#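 10 nM Pol kappa preincubated 15 min at room temperature with compounds, then reaction started with substrate at 50 nM final. Fluorescence read kinetically at 0 and 10 min; buffer-only wells served as negative control.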
# POLI inh – qHTS for Inhibitors of Polymerase Iota. DNA polymerase iota (Homo sapiens), Q9UNA4. Pol iota fluorescent replication assay, 10 min. Potency, µM (doses to about 115 µM), for inactives: top-dose activity, negative = inhibition, usual class: inhibitors. 390,000 tested, 1% active; also: potency is read from the fitted curve at half-maximal effect
#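 Pol iota at 10 nM preincubated 15 min with compounds at room temperature; reaction started with fluorescent substrate, 50 nM final. Fluorescence read kinetically at 0 and 10 min; buffer-only wells as negative control.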
# An asterisk follows results filed as active; u = inconclusive; x = no result given; ! = not active in a repeat; [ ] = another dose, or the depositor's remark. This is a sample that favours compounds with a hit; in the whole collection about 2.8% have one here. Unless noted, calls follow the shape of the dose curve; as a rule, active = well fitted curve in the direction sought with a large enough effect; inconclusive = small, poorly fitted or top-dose-only effect, or another doubt; inactive = no such curve, though single readings can be large; an effect the other way counts as inactive or inconclusive.
SMILES,WRN inhibitor,PI5P4Ka inh,POLH inh,POLB inh,POLK inh,POLI inh
CCC(C)N=C1Sc2nc3ccc(C)cc3cc2CN1CCOC (stereo unspecified),-16%,-53*,-17%,4%,-10%,19%
CCCNS(=O)(=O)c1ccc2nc(NC(=O)c3ccc(F)cc3)sc2c1,x,x,-11%,32%,-14%[60.1 µM],16%
COc1ccc(CCNC(=O)c2cccc(Nc3nc4ccccc4nc3-n3nc(C)cc3C)c2)cc1OC,x,x,-5%,-1%,-29%,14%
C#CCOCCOCCOCCNc1nc(N2CCN(C(=O)[C@H]([C@@H](C)CC)n3cc(CCC(=O)O)nn3)CC2)nc(N2CCN(C(=O)[C@H](CCCCN)n3cc(CC(C)O)nn3)CC2)n1 (stereo partly specified),-1%,-70*,-10%,x,-6%,-43%
Cc1ccc(/C=C/C(=O)NCCc2ccccc2)o1,-5%,-60*,u,-29%,-13%,u
CCC(Cn1nnc2ccccc2c1=O)NC(=O)Nc1cc(C)cc(C)c1 (stereo unspecified),x,x,1%,40%,3%,13%
Cc1ccc(-n2c(SCC(=O)NCc3ccco3)nc3nc4c(cc3c2=O)COC(C)(C)C4)cc1,1%[11.6 µM],2,u,79µM*,-7%,u
COc1ccccc1OC(=O)CCc1nc2ccccc2s1,-6%,u,u,u,u,16µM*
O=C(CCc1nc2sc3c(c2c(=O)[nH]1)CCCC3)N1CCN(c2ccccc2)CC1,-2%[11.6 µM],u,79µM*,x,u,45µM*
CCN(CC)c1ccc2c(-c3ccc(S(=O)(=O)O)cc3S(=O)(=O)[O-])c3ccc(=[N+](CC)CC)cc-3oc2c1,x,-51*,x,5µM*,u,x
O=P(O)(O)O[C@@H]1[C@H](O)[C@H](O)[C@@H](OP(=O)(O)O)[C@H](OP(=O)(O)O)[C@H]1O,x,x,x,x,-2%[60.1 µM],x
CCOC(=O)c1c(/N=C/c2cccc([N+](=O)[O-])c2O)sc(C)c1C,-24%,-69*,2%,15%,-13%,u
Cn1c(N)c(C(=O)COC(=O)c2ccc([N+](=O)[O-])o2)c(=O)n(C)c1=O,-2%,2,89µM*,-3%,-26%,50µM*
Cc1nn(-c2ccccc2)c2c1C(c1ccc(O)c(O)c1)N1C(=N2)C(Nc2ccccc2)=Nc2ccccc21 (stereo unspecified),-20%,-5,-17%,0%,-13%,27%
COc1ccc(CCNC(=O)c2cc3c(=O)n4ccccc4nc3n(C3CCCCC3)c2=N)cc1OC,6%,0,-23%,25µM*,-7%,-14%
Cn1c(=O)c(-c2cccc(Cl)c2)c(O)c2ccccc21,-13%,1,-21%,x,-7%,158%
COc1ccc(C(C)=O)cc1COC(=O)c1ccc(N)c([N+](=O)[O-])c1,-9%,-11,-16%,-6%,-4%,32µM*
O=C1c2cccc3c([N+](=O)[O-])ccc(c23)C(=O)N1O,-26%,u,2.8µM*,u,-1%,-13%
CCCCC1=CC2=CC(=O)C(C)(OC(=O)c3cnc4ccccc4n3)C(=O)C2=CO1 (stereo unspecified),x,x,x,50µM*,x,x
O=C(N/N=C/c1ccccc1C(=O)O)c1ccc(COc2cccc3cccnc23)cc1,2%[11.6 µM],-22,40µM*,u,u,u
COc1cccc(N2CC34C=CC(O3)C(C(=O)O)C4C2=O)c1 (stereo unspecified),-28%,u,14µM*,u,u,u
CCCCn1nc(C(=O)Nc2c(C)n(C)n(-c3ccccc3)c2=O)c2ccccc2c1=O,6%,2,3%,x,10%,-14%
COc1ccc(N(CC(=O)Nc2cc(OC)cc(OC)c2)S(=O)(=O)c2c(C)noc2C)cc1,x,x,-20%,0%,-28%,89µM*
CCN(CC)S(=O)(=O)c1cccc(C(=O)OCC(=O)NCCN2C(=O)CSC2=O)c1,3%,3,-17%,x,5%,14%
NS(=O)(=O)c1ccc(NCCCn2ccnc2)c([N+](=O)[O-])c1,2%,3,-1%,0%,-21%,153%
SMILES,WRN inhibitor,PI5P4Ka inh,POLH inh,POLB inh,POLK inh,POLI inh
O=C(Cc1cccc(F)c1)NO,x,x,x,x,1%,32%
CCOC(=O)c1c(NC(=O)CSc2nnc(C)c(=O)[nH]2)sc2c1CCCC2,-13%,-11,-6%,u,-2%,-10%
O=C(O)C1Cc2ccccc2CN1S(=O)(=O)c1ccccc1 (stereo unspecified),-15%[11.6 µM],1,79µM*,-9%,-8%,55%
Cc1ccc(CNC(=O)c2ccc3c(c2)NC(=O)C(CS(=O)(=O)Cc2cccc(F)c2)N3)cc1 (stereo unspecified),x,x,-10%,-21%,-19%,33%
COC(=O)C1=C(C)N(CCCC(=O)O)C(=O)NC1c1ccc([N+](=O)[O-])cc1 (stereo unspecified),-7%,-101*,-14%,x,-3%,17%
COc1cccc(C2CC(c3ccc(NS(C)(=O)=O)cc3)=NN2C(=O)c2ccccc2)c1OC (stereo unspecified),-11%,u,u,-7%,-22%,89µM*
COc1ccc(C(=O)NC(C(=O)OCC(=O)Nc2sccc2C(N)=O)C(C)C)cc1 (stereo unspecified),1%[11.6 µM],-13,89µM*,x,-30%,u
CCOc1ccc(OCC(=O)Nc2ccc(S(=O)(=O)Nc3cc(C)nc(C)n3)cc2)cc1,-16%,-25,u,-1%,-5%,u
CCCCC1=CC2=CC(=O)C(C)(OC(=O)c3cccs3)C(=O)C2=CO1 (stereo unspecified),-33%,-87*,22µM*,x,u,u
CCN1CCN(Cc2ccc(NC(=O)c3ccc(C)c(/C=C/c4cnc(Nc5cc(N6CCNCC6)nc(C)n5)cn4)c3)cc2C(F)(F)F)CC1,20µM*!,-74*,79µM*,11%,-34%,u
CN(Cc1ccccc1)C(=O)c1csc([C@@H]2C[C@H](O)[C@@H](CO)O2)n1,12%[57.1 µM],0,x,x,x,x
COc1ccc(NC(=O)/C(=C\c2ccccc2)NC(=O)c2ccco2)cc1,-7%,-7,-7%,23%,-12%,122%
N#C/C(=C/c1ccc(O)c(O)c1)C(=O)NCc1ccc(Cl)cc1,u,u,u,27%,-20%,u
O=C(C[N+]12CCCc3cccc(c31)CCC2)c1ccc2ccccc2c1,x,x,x,x,-10%,95%
CC(C)(C)c1ccc(C(=O)NCCNC(=O)c2ccco2)cc1,-7%,7,-24%,21%,4%,65%
Oc1ccc(N=Cc2ccc(O)c(O)c2)cc1,32µM*,-79*,3.2µM*,u,45µM*,13µM*

# High-throughput results: PubChem, National Center for Advancing Translational Sciences (NCATS)
